The source of these data is PubChem BioAssay (NCATS).

Results filed as inconclusive are left out. Activity calls are given as the source filed them. Calls come from the whole dose curve; as a rule, active = well fitted cell-killing curve with a large enough effect; inconclusive = small, poorly fitted or top-dose-only effect; inactive = no such curve, though single readings can be large or run the other way. Non-standard residues stand in square brackets, D forms with d. Residues, ends and D or L forms follow the SMILES beside them. *: point of attachment. Nva = CCC[C@H](N)C(=O)O; Cbz = O=C(OCc1ccccc1)*
Potency is the fitted concentration of half-maximal effect.

The nature of the assay: qHTS of pediatric cancer cell lines to identify multiple opportunities for drug repurposing: Primary screen for OHS-50 cells (AID 1347103). Note: nearly all actives have a fitted effect of over 40% in size. Particulars: OHS-50 osteosarcoma viability, CellTiter-Glo luminescence, 48 h; series mostly up to 57.3 µM. The source says:
Drug repurposing or repositioning has been offered as a strategy for drug development in oncology programs. This approach has special potential for childhood cancers and other rare or orphan diseases, where the expected return on new drug development has been a disincentive to pharmaceuticals.
In this project we exploit the poly-pharmacology of drugs to discover new indications via phenotypic screening of a panel of 19 well-characterized cell lines derived from solid tumors seen in children and adolescents. The goal is to identify approved drugs with previously unrecognized anticancer properties that has the potential to reveal new mechanisms and biological processes involved in carcinogenesis or drug resistance. We employed a titration-based paradigm (quantitative high-throughput screening or qHTS), where all compounds were tested at multiple concentrations for their effect on cell viability. Concentration-response curves (CRCs) were derived directly from the primary screen, and both potency and efficacy values were used to identify compounds with robust bioactivity profiles. We screened the NIH Chemical Genomics Center (NCGC) Pharmaceutical Collection (NPC) and Mechanism Interrogation Plate (MIPE) small molecule collections of approved and investigational compounds against these cell lines; and measured metabolically active cells after 48 hours of compound treatment as a proxy for cell viability.
Assay Submitter: Nathalia J. Martinez, National Center for Advancing Translational Sciences, National Institutes of Health, Rockville, MD, USA; email: natalia.martinez@nih.gov
[1] Shen, M et al. Quantitative high-throughput phenotypic screening of pediatric cancer cell lines identifies multiple opportunities for drug repurposing. Oncotarget 2017 Dec 19;9(4):4758-4772. PMID 29435139.
The cells were obtained from University of North Carolina (UNC), Pediatric Preclinical Testing Program (PPT), and Coriell Institute (CI).
qHTS cell viability assay:
Cells were assayed in growth media at a density of 500-1,000 cells/well. Five microliters of cells were dispensed into 1,536-well, white, solid-bottom, TC-treated plates (Greiner Bio One) using a multidrop dispenser and incubated at 37 degrees C, 5% CO2, under a humidified atmosphere for 5 hours. Twenty-three nanoliters of compounds and controls (neutral control DMSO or positive control bortezomib at final concentration of 2.3 µM) were subsequently transferred by Kalypsys pintool. For primary screens, the MIPE collection was tested at 11-point dilutions (final concentrations range from 0.78 nM to 46 µM) and the NPC collection at 8-point dilutions (final concentrations range from 0.59 nM to 46 µM). Compounds tested in follow-up screens were assayed at 11-point dilutions. Cells were incubated for 48 hours, followed by addition of 3 µL of CellTiter-Glo (Promega). After a 15 min incubation at room temperature, samples were analyzed for luminescence intensity using a ViewLux High-throughput CCD imager equipped with clear filters.
For orientation: In qHTS, concentration-response curves come from the screen itself.
For the compound `CC[C@H]1OC(=O)[C@H](C)[C@@H](O[C@H]2C[C@@](C)(OC)[C@@H](O)[C@H](C)O2)[C@H](C)[C@@H](O[C@@H]2O[C@H](C)C[C@H](N(C)C)[C@@H]2O)[C@](C)(OC)C[C@@H](C)C(=O)[C@H](C)[C@@H](O)[C@]1(C)O`, the Potency entry was “inactive”. Regarding `C=CC(=O)N1CCc2ccc(-n3c(=O)ccc4cnc5ccc(-c6cnn(C)c6)cc5c43)cc21`, the Potency is 8.63 µM (active). As for `O=c1[nH]c(=O)n([C@H]2C[C@@H](O)[C@@H](CO)O2)cc1C=CBr`, the Potency result was “inactive”.

With `CCN(CC)Cc1ccc2cc(COC(=O)Nc3ccc(C(=O)NO)cc3)ccc2c1`, the Potency is 0.863 µM (active). Take `C[C@@]12C[C@@]3(O)O[C@@H](O1)[C@]1(COC(=O)c4ccccc4)[C@@H]3C[C@@]12O[C@@H]1O[C@H](CO)[C@@H](O)[C@H](O)[C@@H]1O`: the Potency entry was “inactive”. Under `CN1C(C(=O)Nc2ccccn2)=C(O)c2sc(Cl)cc2S1(=O)=O` stands “inactive”; under `COC1=C(OC)C(=O)C(CC=C(C)CCC=C(C)CCC=C(C)CCC=C(C)CCC=C(C)CCC=C(C)CCC=C(C)CCC=C(C)CCC=C(C)CCC=C(C)C)=C(C)C1=O`, “inactive”; under `C[C@H](NC(=O)C(C#N)=Cc1cccc(Br)n1)c1ccccc1`, 19.3 µM (active). Take `Nc1ccc(C(=O)Nc2cccc(-c3nc(N4CCOCC4)c4oc5ncccc5c4n3)c2)cn1`: the Potency is 6.11 µM (active). On to `CC(C=CC(=O)NO)=C[C@@H](C)C(=O)c1ccc(N(C)C)cc1`, for which the Potency is 0.863 µM (active). Regarding `CC(C)(N)c1ccc(-c2nc3ccccc3nc2-c2ccccc2)cc1`, the Potency is 7.69 µM (active). In the case of `CC(=O)N[C@@H]1[C@H](O[C@@H]2c3ccc(c(Cl)c3)Oc3cc4cc(c3O[C@H]3O[C@H](CO)[C@@H](O)[C@H](O)[C@H]3NC(=O)CCCCCCCC(C)C)Oc3ccc(cc3Cl)C[C@H]3NC(=O)[C@H](N)c5ccc(O)c(c5)Oc5cc(O)cc(c5)[C@H](NC3=O)C(=O)N[C@H]4C(=O)N[C@H]3C(=O)N[C@@H]2C(=O)N[C@@H](C(=O)O)c2cc(O)cc(O[C@H]4O[C@H](CO)[C@@H](O)[C@H](O)[C@H]4O)c2-c2cc3ccc2O)O[C@H](CO)[C@@H](O)[C@@H]1O` it was “inactive”; in that of `CCC[C@@H](C=O)NC(=O)[C@H](CC(C)C)NC(=O)[C@H](CC(C)C)NC(=O)OCc1ccccc1` (Cbz-Leu-Leu-[Nva]-aldehyde), 1.53 µM (active).

As for `COC(=O)[C@@H]1CC2=CC(=O)CC[C@]2(C)[C@@]23O[C@@H]2C[C@@]2(C)[C@H](CC[C@@]24CCC(=O)O4)[C@@H]13`, the Potency entry is “inactive”. For `CCC[C@H]1C[C@H](C(=O)N[C@@H]([C@@H]2O[C@@H](SC)[C@@H](O)[C@@H](O)[C@@H]2O)[C@H](C)Cl)N(C)C1`, the Potency result was “inactive”. Consider `O=C(CCCCCCC(=O)Nc1cccnc1)NO`, for which the Potency was 4.32 µM (active). Take `COc1cc(CCc2cc(NC(=O)c3ccc(N4C[C@@H](C)N[C@@H](C)C4)cc3)n[nH]2)cc(OC)c1`: the Potency was 5.44 µM (active). On to `COc1cc([C@@H]2c3cc4c(cc3[C@H](O)[C@H]3COC(=O)[C@@H]23)OCO4)cc(OC)c1OC`, for which the Potency was 0.172 µM (active).

As to `CCN(C(=O)c1c(O)c2c(Cl)cccc2n(C)c1=O)c1ccccc1`, the Potency result is “inactive”. On to `C[C@H](CCC(=O)O)[C@H]1CC[C@H]2[C@@H]3[C@H](O)C[C@@H]4C[C@H](O)CC[C@]4(C)[C@@H]3CC[C@]12C`, for which the Potency result was “inactive”.

On to `CON=C(C(=O)N[C@@H]1C(=O)N2C(C(=O)O)=C(Cn3ccc(=N)n3CCO)CS[C@H]12)c1csc(N)n1`, for which the Potency entry is “inactive”. As for `N#Cc1c(NC(=O)c2cccc3ccccc23)sc2c1CCCC2`, the Potency was 0.485 µM (active). Consider `O=C(O)C[C@H](O)C[C@H](O)C=Cc1c(C2CC2)nc2ccccc2c1-c1ccc(F)cc1`, for which the Potency is 3.06 µM (active). `COc1ccc(Nc2cc(-c3cnc(N)nc3)nc(N3CCOCC3)n2)cn1`: the Potency was 0.385 µM (active). Turning to `Cc1noc(-c2ccc(CSCCC(=O)O)cc2)c1NC(=O)OC(C)c1ccccc1Cl` (stereo not given), the Potency entry was “inactive”.

With `C#CCC(Cc1cnc2nc(N)nc(N)c2n1)c1ccc(C(=O)N[C@@H](CCC(=O)O)C(=O)O)cc1` (stereo not given in full), the Potency was 0.109 µM (active). Under `Oc1cc2c(cc1O)C1c3ccc(O)c(O)c3OCC1(O)C2` (stereo not given) stands “inactive”. As to `CN[C@H]1[C@@H](O)[C@@H]2O[C@@H]3O[C@H](C)CC(=O)[C@]3(O)O[C@@H]2[C@@H](NC)[C@H]1O`, the Potency is 0.432 µM (active).

On to `C=CC(=O)Nc1ccc2ncnc(Nc3ccc(OCc4cccc(F)c4)c(Cl)c3)c2c1`, for which the Potency was 0.0043 µM (active). Under `CCCCCCCCc1ccc(CCC(N)(CO)CO)cc1` stands 15.3 µM (active); under `CCOc1cc2ncc(C#N)c(Nc3ccc(OCc4ccccn4)c(Cl)c3)c2cc1NC(=O)C=CCN(C)C`, 0.863 µM (active).

`CC(=O)OC[C@@H]1O[C@@H](n2ccc(=O)[nH]c2=O)[C@H](OC(C)=O)[C@H]1OC(C)=O`: the Potency entry was “inactive”. With `CC(=O)N[C@H]1[C@@H]([C@H](O)[C@H](O)CO)OC(C(=O)O)=C[C@@H]1N=C(N)N`, the Potency entry was “inactive”. For the compound `C[C@H](NC(=O)[C@@H](O)c1cc(F)cc(F)c1)C(=O)N[C@@H]1C(=O)N(C)c2ccccc2-c2ccccc21`, the Potency entry was “inactive”.

On to `CCc1cnn2c(NCc3ccc[n+]([O-])c3)cc(N3CCCC[C@@H]3CCO)nc12`, for which the Potency is 0.0343 µM (active). Consider `O=S(=O)(O)CCSSCCS(=O)(=O)O`, for which the Potency entry is “inactive”. Under `COc1cc(OC)c(C=CS(=O)(=O)Cc2ccc(OC)c(NCC(=O)O)c2)c(OC)c1` stands 0.172 µM (active); under `CN(C)CC(=O)N1CCC(c2ccc(NC(=O)c3ncc(C#N)[nH]3)c(C3=CCCCC3)c2)CC1`, 13.7 µM (active); under `CC(C)(O)Cn1c(NC(=O)c2ccc(-c3cn[nH]c3)s2)nc2cc(CN3CCOCC3)ccc21`, 1.22 µM (active). Turning to `CON=C(C(=O)N[C@@H]1C(=O)N2C(C(=O)O)=C(CSC(=O)c3ccco3)CS[C@H]12)c1csc(N)n1`, the Potency entry is “inactive”.
